# Results filed as inconclusive are left out. Calls of active or inactive are those of the source. Calls follow the shape of the dose curve; as a rule, active = well fitted cell-killing curve with a large enough effect; inconclusive = small, poorly fitted or top-dose-only effect; inactive = flat fitted curve, though single readings scatter.
# Assay: qHTS assay to identify small molecule inhibitors of chordoma cells - UCH-2 (AID 1259356)
# Details: UCH-2 chordoma viability, CellTiter-Glo ATP luminescence, 48 h; series mostly up to 46.1 µM; activity change, negative = inhibition: at the top concentration
# % is scaled to controls: 0 for no effect and ±100 for the full control effect.
row,Compound,"activity change, negative = inhibition"
1,CC(C)CC(N(C)C)C1(c2ccc(Cl)cc2)CCC1 (stereo not given),3.42% (inactive)
2,Cn1c(CCCC(=O)O)nc2cc(N(CCCl)CCCl)ccc21,-15.9% (inactive)
3,C=C1C[C@@H]2[C@H](CC[C@]3(C)C(=O)CC[C@@H]23)[C@@]2(C)C=CC(=O)C=C12,12.1% (inactive)
4,CN1CCN(C(=O)O[C@H]2c3nccnc3C(=O)N2c2ccc(Cl)cn2)CC1,0.983% (inactive)
5,CCC(C(N)=O)N1CCCC1=O (stereo not given),-2.67% (inactive)
6,CCN(C(C)=O)c1cccc(-c2ccnc3c(C#N)cnn23)c1,-0.646% (inactive)
7,O=c1[nH]c2ccccc2n1C1CCN(CCCC(c2ccc(F)cc2)c2ccc(F)cc2)CC1,-0.123% (inactive)
8,NCC1(CC(=O)O)CCCCC1,10.9% [at 20.6 µM] (inactive)
9,CCCC(C)(COC(N)=O)COC(=O)NC(C)C (stereo not given),10.7% (inactive)
10,CN(C)[C@@H]1C(=O)C(C(N)=O)=C(O)[C@@]2(O)C(=O)C3=C(O)c4c(O)cccc4[C@@](C)(O)[C@H]3C[C@@H]12,15% [at 20.6 µM] (inactive)

# Source: PubChem BioAssay (NCATS)
